Source: PubChem BioAssay AID651706 (NMMLSC, 2012)
Out of some 2,300 compounds screened, about 55 (2%) were called active.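 Rule for the calls: active = share of green or green-and-red cells above 9 and 9% in run 1 or 4 and 3% in run 2; inactive = the rest, inconclusive results apart.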 A selection follows.

Assay: differentiation of ER-HoxA9 arrested myeloid cells – cell-based, GFP/Mac1 flow cytometry, cherry pick 01, confirmation (AID 651706);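 for differentiation response: plate controls were double positive share in DMSO wells for no effect and share in positive control wells for full effect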;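 for double positive cells: share of live cells carrying both lysozyme GFP and MAC1 staining after four days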
Settings: ER-HoxA9 myeloid progenitors, stronger effect = higher value; differentiation response: GFP/Mac1 double-positive flow; double positive cells: measured here: percent double positive cells

SMILES	differentiation response	double positive cells [%]
Cc1ccc(-c2nc(C#N)c(NCCCn3ccnc3)o2)cc1	1.5% (inactive)	1.1
COCCCn1c(=O)/c(=C/c2ccccc2OC(C)C)s/c1=C(\C#N)C(=O)Nc1ccc(C(=O)O)cc1	3.5% (inactive)	1.7
Cc1cccc(-n2c(SCC(=O)Nc3cccc(S(=O)(=O)NC4=NCCCCC4)c3)nc3ccccc3c2=O)c1C	17.3% (inactive)	0.7
CC1CCCC(NC(=O)CN2CCN(Cc3ccc(Cl)cc3)C2=O)C1C (stereo not drawn)	4.75% (inactive)	2.6
COc1ccc(C(C(=O)NCc2ccccc2)n2c(=O)c(-c3ccccc3)nc3ccccc32)cc1 (stereo not drawn)	29.1% (inactive)	12.2
C=CCNc1nnc(SCC(=O)N2CCCCC2)c2ccccc12	2.2% (inactive)	1.55
Fc1cccc(Cl)c1CSc1ccc(-c2ccco2)nn1	1.2% (inactive)	0.8
O=C1c2ccccc2C(=O)N1Cc1cc(-c2ccccc2Cl)no1	2.85% (inactive)	1.25
O=C(Nc1ccccc1N1CCN(c2ccccc2)CC1)c1cccc(F)c1	0.9% (inactive)	0.65
CC(CNc1ccc([N+](=O)[O-])cc1)NC(=O)c1ccccc1Br (stereo not drawn)	1.65% (inactive)	1
Cc1ccc2c(c1)C1C[N+](C)(CC(=O)c3ccccc3)CCC1N2C(=O)c1ccccc1Cl (stereo not drawn)	4.1% (inactive)	2.05
CN1OC(COC(=O)c2ccc(Cl)cc2)CC1c1ccccc1 (stereo not drawn)	1.05% (inactive)	0.8
CCC1CCCCN1CCCNC(=O)Cn1nc(-c2ccccc2)ccc1=O (stereo not drawn)	3.1% (inactive)	2.25
COc1ccc(S(=O)(=O)N2CCC(C(=O)N3CCc4ccccc4C3)CC2)cc1OC	1% (inactive)	1
O[C@H]1C[C@H](c2ccc(Cl)cc2)N(Cc2cccs2)C[C@@H]1n1cc(C2CC2)nn1	18.4% (active)	13.1
Nc1ccc2nc3c(=O)[nH]c(=S)[nH]c3nc2c1	11.7% (inactive)	1.75
O=C(CN1C(=O)NC(Cc2c[nH]c3ccccc23)C1=O)Nc1ccccc1C(F)(F)F (stereo not drawn)	1.7% (inactive)	1.2
COc1cc(N=Cc2c(O)[nH]c3ccccc23)cc(OC)c1OC	0% (inactive)	0
COc1ccc(C2CC(c3cccc(OC)c3)=NN2c2ccc(S(N)(=O)=O)cc2)cc1 (stereo not drawn)	2.25% (inactive)	1.4
CC(C)OC(=O)CN1C(=O)C(=O)c2ccccc21	2.4% (inactive)	0.55
Cc1ccc2c(c1)c1ncn(Cc3ccc(F)cc3)c(=O)c1n2C	2% (inactive)	0.8
CCCCSc1nc2c(c(=O)n1CC)SC(C)C2 (stereo not drawn)	1.7% (inactive)	0.9
O=C(CN(c1ccccc1)S(=O)(=O)c1ccc(Cl)cc1)Nc1ccccc1C(=O)N1CCCC1	2.2% (inactive)	1.4
O=S(=O)(c1ccc(Br)cc1)c1nc(-c2ccccc2)oc1NCc1cccnc1	50.5% (inactive)	50.2
